Assay [1] concerns the target Metallo-beta-lactamase type 2 (Klebsiella pneumoniae) (UniProt C7C422). In words: qHTS to identify inhibitors of the New Delhi Metallo-beta-lactamase (NDM): assay validation screen against the NCATS LOPAC Collection (AID 1794843).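 Also: nitrocefin turnover by NDM-1 measured as 485 nm absorbance at plateau; series mostly up to about 38 µM; % is scaled to controls: 0 for no effect and ±100 for the full control effect.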 Put shortly:
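Nitrocefin hydrolysis (50 uM substrate stock) by NDM-1, 2 nM final, was followed by 485 nm absorbance after compound preincubation; buffer was 50 mM HEPES pH 7.0, 1 uM ZnSO4, 0.01% Tween20.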
(In general: qHTS replaces the single test concentration by a dilution series.)

In assay [2] the target is Glutathione peroxidase 1 (Homo sapiens) (UniProt P07203). In words: Primary qHTS Assay for Inhibitors of Recombinant Selenoprotein Glutathione Peroxidase 1 (GPX1) (AID 1845191). Also: nearly all actives have a fitted effect of over 65% in size. Put shortly: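 NADPH consumption tracked by fluorescence at 340/450 nm between t=0 and t=15 min, room temperature. Final mix: 10 nM GPX1, 100 nM glutathione reductase, 1 mM GSH, 0.5 mM NADPH, 0.5 mM cumene hydroperoxide, 0.01% BSA; 30 min compound–enzyme preincubation.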
Chain of Glutathione peroxidase 1 (Homo sapiens) (P07203 whole entry, looked up): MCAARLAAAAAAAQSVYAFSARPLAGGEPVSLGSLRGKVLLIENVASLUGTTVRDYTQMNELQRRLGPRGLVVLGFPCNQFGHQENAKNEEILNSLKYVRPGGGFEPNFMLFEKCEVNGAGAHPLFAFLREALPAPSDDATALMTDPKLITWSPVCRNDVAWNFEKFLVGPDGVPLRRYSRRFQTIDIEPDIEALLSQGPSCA

Assay [3] can be described thus: Viability counterscreen for agonist of constitutive androstane receptor (CAR) against the NCATS DSHEA and TCM libraries (AID 1794838).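 Also: cells exposed to compound for 24 h; 0% is about no effect.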 Put shortly:
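In agonist mode, PK11195 is added at 0.75 uM final to HepG2-CYP2B6-hCAR cells dosed with test substances. Cultures incubate 24 h at 37C before a protease-based fluorogenic viability readout.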
In general terms: Counterscreens check selectivity or assay interference.

Assay [4] addresses Nuclear receptor subfamily 1 group I member 3 (Homo sapiens) (UniProt Q14994). The assay is described as follows: Primary qHTS for agonist of constitutive androstane receptor (CAR) against the NCATS DSHEA and TCM libraries (AID 1794839).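 Also: HepG2 cells expressing human CAR with a CYP2B6 reporter plus PK11195 antagonist; 0% is about no effect.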 Put shortly: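 Cells stably carrying hCAR and a CYP2B6 reporter (HepG2 background) are seeded and allowed 5 h to adhere. Substances at multiple concentrations are added alongside 0.75 µM PK11195, and luciferase signal is measured after 24 h.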

Assay [5] can be described thus: HepG2 viability counterscreen (readout 2: ATP content) against the NCATS DSHEA and TCM libraries (AID 1794840).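 Also: HepG2 cells exposed to substances for about 24 h; 0% is about no effect.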 In outline:
(§1)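 Cytotoxicity was assessed in HepG2 cells plated at 1,000 cells/well and exposed for about 24 hours to a concentration series. Protease activity and ATP content were measured sequentially in each well.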

Assay [6] in a line: HepG2 viability counterscreen (readout 1: protease activity) against the NCATS DSHEA and TCM libraries (AID 1794841).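 Also: cells exposed to compounds for about 24 h before the protease read; 0% is about no effect.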 In outline:
as §1

The target in assay [7] is Phospholipid hydroperoxide glutathione peroxidase GPX4 (Homo sapiens) (UniProt P36969). The assay is described as follows: Primary qHTS Assay for Inhibitors of Recombinant Selenoprotein Glutathione Peroxidase 4 (GPX4) (AID 1845192). Also: nearly all actives have a fitted effect of over 65% in size. In outline: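 NADPH consumption followed by fluorescence at 340/450 nm, t=0 and after 15 min at room temperature. Reaction started with cumene hydroperoxide (0.5 mM final) after 30 min compound–GPX4 preincubation; final 200 nM GPX4, 100 nM GR, 1 mM GSH, 0.5 mM NADPH.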
Chain of Phospholipid hydroperoxide glutathione peroxidase GPX4 (Homo sapiens) (P36969 whole entry, looked up): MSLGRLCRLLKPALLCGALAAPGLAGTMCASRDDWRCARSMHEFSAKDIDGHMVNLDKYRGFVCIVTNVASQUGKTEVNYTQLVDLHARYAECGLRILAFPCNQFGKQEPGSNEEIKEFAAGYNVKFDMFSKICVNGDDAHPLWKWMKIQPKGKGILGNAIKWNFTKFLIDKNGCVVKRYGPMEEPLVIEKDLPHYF

The target in assay [8] is Cytochrome P450 3A4 (Homo sapiens) (UniProt P08684). The assay is described as follows: qHTS for inhibitors of CYP3A4 against the NCATS DSHEA and TCM libraries (AID 1919971).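 Also: % is scaled to controls: 0 for no effect and ±100 for the full control effect; inhibition lowers luminescence from luciferin made by CYP3A4.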 Put shortly:
(§2)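 Isoform-specific enzyme and substrate levels; enzyme-free wells as background. Reaction: 1x NADPH regenerating system, 30-45 min, room temperature, shielded from light; luminescent detection reagent added, 30 min.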

Assay [9] addresses Cytochrome P450 2D6 (Homo sapiens) (UniProt P10635). The assay is described as follows: qHTS for inhibitors of CYP2D6 against the NCATS DSHEA and TCM libraries (AID 1919972). Also: % is scaled to controls: 0 for no effect and ±100 for the full control effect. In outline: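 qHTS, concentration–response format with most substances from 19.5 nM. CYP2D6 + pro-luciferin substrate, 15 min with compound, then 1x NADPH regen, 30–45 min RT dark. Glo detection 30 min, luminescence. Quinidine control.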

For assay [10], the target named is Cytochrome P450 2C9 (Homo sapiens) (UniProt P11712). The assay is described as follows: qHTS for inhibitors of CYP2C9 against the NCATS DSHEA and TCM libraries (AID 1919973).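 Also: luminogenic pro-luciferin CYP2C9 substrate turned into luciferin with NADPH regeneration; series mostly up to about 34 µM; % is scaled to controls: 0 for no effect and ±100 for the full control effect.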 In outline: as §2
Chain of Cytochrome P450 2C9 (Homo sapiens) (P11712 whole entry, looked up): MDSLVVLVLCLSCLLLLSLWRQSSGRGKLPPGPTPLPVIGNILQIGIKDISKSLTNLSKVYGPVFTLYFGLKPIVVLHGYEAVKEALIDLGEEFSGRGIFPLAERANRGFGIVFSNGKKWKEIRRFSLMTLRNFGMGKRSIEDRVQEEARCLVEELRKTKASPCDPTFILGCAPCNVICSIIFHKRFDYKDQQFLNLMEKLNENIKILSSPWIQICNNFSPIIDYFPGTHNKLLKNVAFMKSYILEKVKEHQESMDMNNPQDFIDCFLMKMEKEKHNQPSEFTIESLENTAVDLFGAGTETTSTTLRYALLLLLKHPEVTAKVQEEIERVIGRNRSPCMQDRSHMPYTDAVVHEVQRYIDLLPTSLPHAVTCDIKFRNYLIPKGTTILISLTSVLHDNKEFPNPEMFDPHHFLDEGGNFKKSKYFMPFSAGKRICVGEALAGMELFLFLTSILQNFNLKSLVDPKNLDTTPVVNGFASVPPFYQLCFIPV
Assay [11] can be described thus: KB-3-1 P-gp reporter qHTS against the NCATS DSHEA and TCM libraries (AID 1919975). Also: 0% is about no effect. Put shortly: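 72 h exposure of KB-3-1 cells (DMEM, 10% FBS) to DSHEA/TCM samples, concentration-response; cell viability measured as CellTiter-Glo luminescence after 30 min at room temperature.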
Assay [12] in a line: qHTS Counterscreen for compound interference against the NCATS DSHEA and TCM libraries (AID 1919978). Also: % of control where 0% means no effect. To be noted: firefly luciferase detection reagent interference, luminescence. Put shortly: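 Read-out is luminescence after 30 min at RT with luciferin detection reagent. Before that, compounds (19.5 nM to 39.8 uM final) sat 15 min at RT with 1 uM D-luciferin or 100 mM potassium phosphate buffer. PTC124 served as intraplate control.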

Assay [13] can be described thus: Dual reporter qHTS for agonist of Pregnane X Receptor (hPXR) against the NCATS DSHEA and TCM libraries: Fluorescence readout (AID 1920058). Also: 0% is about no effect. Put shortly: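 In this qHTS counter-read, reporter-bearing HepG2 cells in charcoal-stripped serum received substances for approximately 24 h before viability was assessed fluorometrically with CellTiter-Fluor.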
For assay [14], the target named is Nuclear receptor subfamily 1 group I member 2 (Homo sapiens) (UniProt O75469). In words: Dual reporter qHTS for agonist of Pregnane X Receptor (hPXR) against the NCATS DSHEA and TCM libraries: Luminescence readout (AID 1920059). Also: 0% is about no effect. In outline:
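Luminescent PXR reporter read (ONE-Glo) after a CellTiter-Fluor viability read, following 24 h, 37C treatment of HepG2 cells stably carrying hPXR-Luc.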

In assay [15] the target is Cytochrome P450 2C19 (Homo sapiens) (UniProt P33261). The assay is described as follows: qHTS for inhibitors of CYP2C19 against the NCATS DSHEA and TCM libraries (AID 1919974).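 Also: luminescence from luciferin released by CYP2C19 oxidation of a pro-luciferin substrate.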 Also: potency is read from the fitted curve at half-maximal effect. Put shortly: as §2
Chain of Cytochrome P450 2C19 (Homo sapiens) (P33261 whole entry, looked up): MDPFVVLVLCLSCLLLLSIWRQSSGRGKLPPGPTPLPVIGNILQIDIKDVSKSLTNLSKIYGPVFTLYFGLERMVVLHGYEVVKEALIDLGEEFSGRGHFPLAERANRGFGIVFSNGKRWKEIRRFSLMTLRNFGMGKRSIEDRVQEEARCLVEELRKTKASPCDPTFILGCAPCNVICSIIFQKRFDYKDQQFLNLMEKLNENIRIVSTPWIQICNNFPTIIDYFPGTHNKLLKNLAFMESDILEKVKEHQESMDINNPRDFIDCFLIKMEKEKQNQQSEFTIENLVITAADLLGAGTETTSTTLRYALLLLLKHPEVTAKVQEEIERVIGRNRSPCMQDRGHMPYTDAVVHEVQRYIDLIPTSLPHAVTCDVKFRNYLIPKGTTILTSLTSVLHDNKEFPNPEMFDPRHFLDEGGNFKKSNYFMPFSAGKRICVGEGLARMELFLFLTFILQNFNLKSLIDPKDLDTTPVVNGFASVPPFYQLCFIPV
In assay [16] the target is Nuclear receptor subfamily 1 group I member 2 (Homo sapiens) (UniProt O75469). The assay is described as follows: Dual reporter qHTS for antagonist of Pregnane X Receptor (hPXR) against the NCATS DSHEA and TCM libraries: Luminescence Readout (AID 1920060). Also: 0% is about no effect. Put shortly: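 Rifampicin-stimulated (2 uM final) hPXR-luciferase HepG2 cells were treated for 24 h with DSNP/TCM substances. Viability came from CellTiter-Fluor fluorescence, reporter activity from ONE-Glo luminescence.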
Chain of Nuclear receptor subfamily 1 group I member 2 (Homo sapiens) (O75469 whole entry, looked up): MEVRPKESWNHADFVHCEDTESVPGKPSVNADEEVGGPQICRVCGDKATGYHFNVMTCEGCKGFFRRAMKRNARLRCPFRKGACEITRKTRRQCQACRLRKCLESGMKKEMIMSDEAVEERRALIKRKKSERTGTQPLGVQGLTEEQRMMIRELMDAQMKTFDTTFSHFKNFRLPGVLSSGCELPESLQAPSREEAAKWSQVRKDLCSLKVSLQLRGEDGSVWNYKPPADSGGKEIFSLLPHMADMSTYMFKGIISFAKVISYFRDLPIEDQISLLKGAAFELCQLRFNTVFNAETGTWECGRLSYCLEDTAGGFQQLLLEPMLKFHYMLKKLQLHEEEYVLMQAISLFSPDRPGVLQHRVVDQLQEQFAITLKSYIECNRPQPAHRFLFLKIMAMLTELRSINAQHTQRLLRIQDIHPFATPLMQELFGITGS

Assay [17] concerns the target Cytochrome P450 1A2 (Homo sapiens) (UniProt P05177). The assay is described as follows: qHTS for inhibitors of CYPIA2 against the NCATS DSHEA and TCM libraries (AID 1919976).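 Also: light from luciferin formed by CYP1A2 from a pro-luciferin substrate; series mostly up to about 37 µM; % is scaled to controls: 0 for no effect and ±100 for the full control effect.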 Put shortly:
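Furafylline served as the plate control. Compounds met CYP1A2 and pro-luciferin substrate 15 min before NADPH regeneration solution (1x) was added; after 30-45 min at RT, P450-Glo reagent was added for 30 min and luminescence was measured.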

The values below come from PubChem BioAssay (NCATS).

Values without a mark were called inactive. Inconclusive results are not listed. Calls of active or inactive are those of the source. Calls follow the shape of the dose curve; as a rule, active = well fitted curve in the direction sought with a large enough effect; inconclusive = small, poorly fitted or top-dose-only effect, or another doubt; inactive = no such curve, though single readings can be large; an effect the other way counts as inactive or inconclusive.

Chain of Cytochrome P450 2D6 (Homo sapiens) (P10635 whole entry, looked up): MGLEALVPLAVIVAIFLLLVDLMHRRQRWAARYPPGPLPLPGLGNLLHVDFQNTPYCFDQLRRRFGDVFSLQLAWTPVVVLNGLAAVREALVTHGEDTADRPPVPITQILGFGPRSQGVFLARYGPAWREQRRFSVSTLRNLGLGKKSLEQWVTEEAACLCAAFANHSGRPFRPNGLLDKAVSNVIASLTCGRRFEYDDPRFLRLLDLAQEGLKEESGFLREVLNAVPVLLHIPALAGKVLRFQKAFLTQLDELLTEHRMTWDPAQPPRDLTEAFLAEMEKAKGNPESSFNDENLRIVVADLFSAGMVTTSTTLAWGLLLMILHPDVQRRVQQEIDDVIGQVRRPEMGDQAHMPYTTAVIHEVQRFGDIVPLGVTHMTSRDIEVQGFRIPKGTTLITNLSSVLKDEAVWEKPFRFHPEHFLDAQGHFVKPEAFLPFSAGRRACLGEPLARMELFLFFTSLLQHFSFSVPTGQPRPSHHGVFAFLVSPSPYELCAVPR
Chain of Metallo-beta-lactamase type 2 (Klebsiella pneumoniae) (C7C422 whole entry, looked up): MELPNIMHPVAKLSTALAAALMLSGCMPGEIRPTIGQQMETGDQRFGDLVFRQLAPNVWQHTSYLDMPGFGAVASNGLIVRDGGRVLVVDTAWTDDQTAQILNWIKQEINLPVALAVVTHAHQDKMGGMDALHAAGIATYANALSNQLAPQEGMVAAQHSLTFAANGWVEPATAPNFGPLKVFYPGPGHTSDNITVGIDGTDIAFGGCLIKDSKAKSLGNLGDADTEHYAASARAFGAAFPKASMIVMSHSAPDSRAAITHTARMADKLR
Chain of Nuclear receptor subfamily 1 group I member 3 (Homo sapiens) (Q14994 whole entry, looked up): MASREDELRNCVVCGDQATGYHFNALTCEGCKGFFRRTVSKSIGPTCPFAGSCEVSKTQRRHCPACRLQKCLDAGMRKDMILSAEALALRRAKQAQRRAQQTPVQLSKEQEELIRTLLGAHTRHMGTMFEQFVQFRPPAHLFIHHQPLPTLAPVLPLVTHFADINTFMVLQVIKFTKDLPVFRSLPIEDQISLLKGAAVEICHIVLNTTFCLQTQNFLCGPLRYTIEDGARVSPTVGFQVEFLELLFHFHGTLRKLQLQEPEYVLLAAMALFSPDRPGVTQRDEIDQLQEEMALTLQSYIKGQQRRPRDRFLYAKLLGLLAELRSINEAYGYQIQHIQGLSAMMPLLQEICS
Chain of Cytochrome P450 3A4 (Homo sapiens) (P08684 whole entry, looked up, canonical isoform): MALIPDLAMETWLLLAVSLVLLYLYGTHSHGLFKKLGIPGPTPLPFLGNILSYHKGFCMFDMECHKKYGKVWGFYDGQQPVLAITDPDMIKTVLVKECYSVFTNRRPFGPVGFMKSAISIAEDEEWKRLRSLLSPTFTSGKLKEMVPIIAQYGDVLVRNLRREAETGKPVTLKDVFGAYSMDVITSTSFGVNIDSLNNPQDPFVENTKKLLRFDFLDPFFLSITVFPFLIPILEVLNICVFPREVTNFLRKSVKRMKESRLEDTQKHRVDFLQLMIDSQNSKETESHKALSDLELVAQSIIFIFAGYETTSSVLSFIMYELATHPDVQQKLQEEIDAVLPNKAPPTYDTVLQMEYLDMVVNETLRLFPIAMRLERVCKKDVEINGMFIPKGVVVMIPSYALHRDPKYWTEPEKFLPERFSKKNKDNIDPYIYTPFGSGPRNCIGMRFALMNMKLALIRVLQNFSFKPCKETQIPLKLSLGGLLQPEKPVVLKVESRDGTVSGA
Chain of Cytochrome P450 1A2 (Homo sapiens) (P05177 whole entry, looked up): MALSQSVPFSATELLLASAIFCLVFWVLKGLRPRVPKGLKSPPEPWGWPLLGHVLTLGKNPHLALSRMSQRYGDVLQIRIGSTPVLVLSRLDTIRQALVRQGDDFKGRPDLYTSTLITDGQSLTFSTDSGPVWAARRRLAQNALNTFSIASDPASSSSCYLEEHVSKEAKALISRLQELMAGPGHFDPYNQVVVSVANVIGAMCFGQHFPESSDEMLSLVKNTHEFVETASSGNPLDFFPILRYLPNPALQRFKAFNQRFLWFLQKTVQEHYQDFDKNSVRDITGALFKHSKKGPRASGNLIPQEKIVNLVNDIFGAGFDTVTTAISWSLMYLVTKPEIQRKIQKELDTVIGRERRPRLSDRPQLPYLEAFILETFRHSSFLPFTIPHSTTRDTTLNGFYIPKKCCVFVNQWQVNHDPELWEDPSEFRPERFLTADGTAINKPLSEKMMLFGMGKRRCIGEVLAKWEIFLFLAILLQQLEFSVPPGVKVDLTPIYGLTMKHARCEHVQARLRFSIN

Take `CC[C@H](C)C(=O)O[C@H]1CCC=C2C=C[C@H](C)[C@H](CC[C@@H]3C[C@@H](O)CC(=O)O3)[C@H]21`: in [1], the call was inactive. In addition, in [2], the Potency result is “inactive”.
On to `Nc1ccc(C(=O)O)cc1`, for which the molecule was classed as inactive in assay [3], in assay [4], in assay [5], in [6], in assay [8] and in assay [9]. Also, the outcome in assay [10], in assay [11], in [13] and in assay [14] was inactive. Further, the Potency result in assay [2] and in assay [7] was “inactive” throughout. Further, in [12], the max response was -2.08%.
For `COC(=O)[C@H]1[C@H]2C[C@H]3c4[nH]c5ccccc5c4CCN3C[C@H]2CC[C@@H]1O`, the Potency result in assay [2] was “inactive”.
As for `CC(C)C[C@H]1C(=O)N2CCC[C@H]2[C@]2(O)O[C@](NC(=O)[C@@H]3C=C4c5cccc6[nH]c(Br)c(c56)C[C@H]4N(C)C3)(C(C)C)C(=O)N12`, the result in assay [1] was inactive. Also, the Potency result in [2] and in assay [7] was “inactive” each time.
On to `Nc1nc2ncc(CNc3ccc(C(=O)N[C@@H](CCC(=O)O)C(=O)O)cc3)nc2c(=O)[nH]1`, for which the outcome in assay [3], in [4], in assay [5], in [8], in assay [9] and in assay [10] was inactive. The call in assay [11], in assay [13] and in assay [14] was inactive. Further, the Potency in assay [15] was 3.55 µM (active). For the same molecule, in assay [12], the max response is -4.69%.
For the molecule `CCCC1O[C@@H]2C[C@H]3[C@@H]4CCC5=CC(=O)C=C[C@]5(C)[C@H]4[C@@H](O)C[C@]3(C)[C@]2(C(=O)CO)O1` (some centres not stated), the molecule was classed as inactive in assay [1]. In assay [2], the Potency entry is “inactive”.
In the case of `CC(=O)O[C@H]1C[C@@H]2CC[C@@H]3[C@H](CC[C@@]4(C)[C@H]3C[C@H]([N+]3(C)CCCCC3)[C@@H]4OC(C)=O)[C@@]2(C)C[C@@H]1[N+]1(C)CCCCC1`, the call in assay [1] was inactive. In addition, the Potency result in assay [2] and in [7] was “inactive” each time.
Turning to `O=c1ccc2ccccc2o1`, the outcome in [3], in assay [4], in assay [5], in [6], in assay [8] and in [9] was inactive. The molecule was classed as inactive in [10], in assay [11], in [13], in assay [14] and in assay [16]. In addition, the Potency result in [2], in assay [7] and in [15] was “inactive” in each case. Also, in [12], the max response was 0.354%.
Turning to `CCOc1ccc(NC(=O)CC(C)O)cc1` (configuration not stated), in assay [2], the Potency entry was “inactive”.
As for `C=CCc1ccc(O)c(OC)c1`, the call in [3], in assay [4], in assay [5], in [6], in assay [10] and in assay [11] was inactive. Moreover, the molecule was called inactive in assay [13], in [14] and in assay [16]. Further, the Potency entry in [2] and in [7] was “inactive” throughout. In [12], the max response is -2.5%.
`C[N+]1(CCCCC[N+]2(C)CCCC2)CCCC1`: in assay [1], the molecule was classed as inactive. Also, the Potency entry in assay [2] and in assay [7] was “inactive” in each case.
For the molecule `O=C(O)c1cc2cc(Cc3cccnc3)ccc2o1`, the molecule was classed as inactive in assay [1]. For the same molecule, the Potency entry in assay [2] is “inactive”.
Regarding `C/C=C/c1ccc(OC)cc1`, the result in assay [3], in assay [4], in assay [5], in assay [6], in [9] and in assay [10] was inactive. Besides, the call in assay [11], in assay [17], in [13], in assay [14] and in assay [16] was inactive. Also, in assay [2], the Potency result is “inactive”. Also, in assay [15], the Potency was 15.8 µM (active). Besides, the max response in assay [12] was -1.84%.
Turning to `N[C@@H](Cc1cnc[nH]1)C(=O)O`, in [1], the molecule was called inactive. Also, the Potency entry in [2] and in assay [7] was “inactive” in each case.
`CC(=O)Oc1ccc(C(c2ccc(OC(C)=O)cc2)c2ccccn2)cc1`: the Potency entry in assay [2] was “inactive”.
For the molecule `C[C@]12CC[C@@H]3c4ccc(O)cc4CC[C@H]3[C@@H]1C[C@@H](O)[C@@H]2O`, in assay [2], the Potency result was “inactive”.
As to `CC(=O)OCC(=O)[C@@]12N=C(C)O[C@@H]1C[C@H]1[C@@H]3CCC4=CC(=O)C=C[C@]4(C)[C@H]3[C@@H](O)C[C@@]12C`, the Potency entry in assay [2] was “inactive”.
For `CCC(NC(C)C)C(O)c1ccc(O)c(O)c1` (configuration not stated), the call in [1] was inactive. In addition, the Potency result in assay [2] and in [7] was “inactive” each time.
Consider `COc1cc(/C=C/C(=O)O[C@H]2CC[C@]34C[C@]35CC[C@]3(C)[C@@H]([C@H](C)CCC=C(C)C)CC[C@@]3(C)[C@@H]5CC[C@H]4C2(C)C)ccc1O`, for which, in assay [2], the Potency entry was “inactive”.
In the case of `Nc1cc(Cl)c(NC2=NCCN2)c(Cl)c1`, the molecule was classed as inactive in assay [1]. For the same molecule, the Potency entry in assay [2] was “inactive”.
With `CO/N=C1\CN(c2nc3c(cc2F)c(=O)c(C(=O)O)cn3C2CC2)CC1CN` (configuration not stated), the Potency result in assay [2] was “inactive”.
`COc1ccc(C2C(=O)c3ccccc3C2=O)cc1`: the Potency result in assay [2] is “inactive”.
Consider `C[C@H]1C[C@H]2[C@@H]3CCC4=CC(=O)C=C[C@]4(C)[C@@]3(Cl)[C@@H](O)C[C@]2(C)[C@@]1(O)C(=O)CO`, for which, in assay [2], the Potency result is “inactive”.
Take `Oc1ccc(O)cc1`: the call in assay [1] was inactive. Further, the Potency result in assay [2] and in assay [7] was “inactive” in each case.
As to `COc1cc2c(cc1OC)C(=O)C(CC1CCN(Cc3ccccc3)CC1)C2` (configuration not stated), the Potency result in assay [2] was “inactive”.
Take `CCCn1c(=O)[nH]c(=O)c2[nH]cnc21`: in assay [1], the outcome was inactive. Also, the Potency result in [2] and in assay [7] was “inactive” each time.
Turning to `CC1(C)CCC(NC(=O)[C@@H](N)CCC(=O)O)CC1`, the outcome in assay [1] was inactive. In addition, the Potency result in assay [2] and in assay [7] was “inactive” in each case.
